The source of these data is PubChem BioAssay.

Active and inactive are the calls of the source.

Assay [1] has as its system Wnt5a (protein binding on small-molecule microarray). Nature of the assay: small molecules binding Wnt5a protein – biophysical, small-molecule microarray, 635/667 nm fluorescence, primary screen (AID 1142).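 Also: fluorescence read at 667 nm with signal to noise per printed feature.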 Conditions: 635 nm fluorescence, higher = more signal.
Assay [2] can be described thus: ATP-based viability of Huh7 replicon cells – cell-based, CellTiter-Glo luminescence, basal, 48 h, cytotoxicity control for HCV replication inhibitor project, primary screen (AID 1143).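 Also: Huh7 hepatoma cells carrying a hepatitis C replication reporter with no stimulus; test concentration not given here.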 The following applies: higher = more signal, called active from +8 up or from −8 down. A general note: Replicon systems follow genome replication, usually without infectious particles.

The nature of assay [3]: basal CRE-LacZ reporter activity in PC12 – cell-based, unstimulated, primary screen (AID 1145). The following applies: no forskolin, luminescence, 4.5 h, higher = more signal, called active from +8 up or from −8 down.
Assay [4] is described as follows: forskolin-driven CRE-LacZ activity in PC12 – cell-based, CRE-LacZ reporter, forskolin-stimulated, primary screen (AID 1146).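 Also: PC12 cells with 6xCRE LacZ reporter stimulated by forskolin 10 µM; beta-galactosidase reporter signal reflecting CREB driven transcription.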 The following applies: luminescence, 4.5 h, higher = more signal, called active from +8 up or from −8 down.
Assay [5] addresses Streptavidin (Streptomyces avidinii) (UniProt P22629). Nature of the assay: compounds binding control protein streptavidin – biophysical, small-molecule microarray, 635/667 nm fluorescence, artefact control for SMM compound annotation, primary screen (AID 1147).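 Also: signal reflects streptavidin binding to arrayed compounds as a control protein.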 Conditions: higher = more signal.
Assay [6] in a line: probe aInhba binding on compound microarray – biochemical, small-molecule microarray, 635/667 nm fluorescence, primary screen (AID 1148).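 Also: score merges 667nm spot fluorescence with signal-to-noise for antibody binding to printed compounds.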 The following applies: higher = more signal.
The target of assay [7] is Torsin-1A (Homo sapiens) (UniProt O14656). In words: TOR1A wild-type binding on microarray – cell lysate, small-molecule microarray, lysate, 635/667 nm, primary screen (AID 1149). Conditions: COS7 hTOR1A-WT lysate, 635 nm fluorescence, higher = more signal.
Torsin-1A (Homo sapiens), sequence (O14656 whole entry, looked up): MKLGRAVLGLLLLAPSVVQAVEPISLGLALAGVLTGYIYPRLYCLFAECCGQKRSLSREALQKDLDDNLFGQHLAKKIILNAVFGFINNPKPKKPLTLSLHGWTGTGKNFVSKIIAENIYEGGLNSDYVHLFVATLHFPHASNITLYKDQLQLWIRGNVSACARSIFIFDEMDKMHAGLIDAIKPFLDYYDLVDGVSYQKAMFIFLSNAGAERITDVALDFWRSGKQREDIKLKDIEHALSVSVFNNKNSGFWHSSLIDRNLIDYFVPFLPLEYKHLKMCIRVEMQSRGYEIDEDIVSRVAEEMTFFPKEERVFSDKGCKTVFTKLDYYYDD
Assay [8] shares this target. Nature of the assay: torsin A mutant lysate binding on microarrays – cell lysate, small-molecule microarray, COS7 lysate, 635/667 nm fluorescence, primary screen (AID 1150).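 Also: score pools 667 nm emission and signal to noise measuring lysate protein binding.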 The following applies: COS7 hTOR1A mutant lysate, 635 nm fluorescence, higher = more signal.
Assay [9] deals with Sonic hedgehog protein (Shh). In words: Sonic hedgehog microarray binding compounds – biochemical, small-molecule microarray, 635/667 nm fluorescence, primary screen (AID 1151).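 Also: Shh protein binding to compounds spotted on small-molecule microarray slides; score combines spot fluorescence intensity with signal-to-noise across triplicate slides.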 The following applies: 635 nm fluorescence, higher = more signal.
Assay [10] can be described thus: optical density shifts of acrAB sulA E. coli – strain DRC41, OD650, 48 h, E. coli filamentation inducer project, primary screen (AID 1152).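 Also: E. coli MC1000 strain DRC41 lacking acrAB efflux pump and sulA.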 The following applies: higher = more signal, called active from +8 up or from −8 down.
Assay [11] in a line: probe aLefty1 binding on compound microarray – biochemical, small-molecule microarray, 635/667 nm fluorescence, primary screen (AID 1153).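 Also: score merges spot fluorescence with signal-to-noise ratio from the scanned slide images.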 The following applies: higher = more signal.
Assay [12] can be described thus: plasmodial surface anion channel blockers, osmotic lysis – cell-based, P. falciparum Indochina, OD700, 1 h, primary screen (AID 1154). The following applies: P. falciparum Indochina infected RBC osmotic lysis, higher = more signal, called active from +8 up or from −8 down.
The nature of assay [13]: plasmodial surface anion channel blockers, osmotic lysis – cell-based, P. falciparum Indochina, OD700, 2 h, primary screen (AID 1155).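 Also: lysis reports solute entry through the parasite surface anion channel PSAC.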 Conditions: P. falciparum Indochina infected erythrocytes, higher = more signal, called active from +8 up or from −8 down.
The nature of assay [14]: changes in parasitized red cell lysis, either direction – P. falciparum Indochina, OD700, 3 h, PSAC antagonist project, primary screen (AID 1156). Conditions: P. falciparum-infected erythrocytes, osmotic lysis, higher = more signal, called active from +8 up or from −8 down.
A short description of assay [15]: plasmodial surface anion channel blockers, osmotic lysis – cell-based, P. falciparum Indochina, OD700, 18 h, primary screen (AID 1157). The following applies: P. falciparum Indochina infected erythrocytes, osmotic lysis OD700, 18 h; higher = more signal, called active from +8 up or from −8 down.
Assay [16] is described as follows: S6 kinase pathway phospho-S6 level changes – cell-based, A549, cytoblot, luminescence, serum-stimulated, primary screen (AID 1158).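 Also: serum-stimulated A549 lung adenocarcinoma cells; signal is phosphorylated S6 detected by cytoblot immunostaining with HRP secondary.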 Conditions: 5 h, higher = more signal.
Assay [17] deals with NADPH oxidase 2 (Homo sapiens) (UniProt P04839). Nature of the assay: compounds shifting NOX2 Amplex Red fluorescence – cell-based, HEK293-NOX2, PMA-stimulated, NOX inhibitor project, primary screen (AID 1159). Also: test concentration not given here. Conditions: 45 min, higher = more signal, called active from +8 up or from −8 down.
NADPH oxidase 2 (Homo sapiens), sequence (P04839 whole entry, looked up): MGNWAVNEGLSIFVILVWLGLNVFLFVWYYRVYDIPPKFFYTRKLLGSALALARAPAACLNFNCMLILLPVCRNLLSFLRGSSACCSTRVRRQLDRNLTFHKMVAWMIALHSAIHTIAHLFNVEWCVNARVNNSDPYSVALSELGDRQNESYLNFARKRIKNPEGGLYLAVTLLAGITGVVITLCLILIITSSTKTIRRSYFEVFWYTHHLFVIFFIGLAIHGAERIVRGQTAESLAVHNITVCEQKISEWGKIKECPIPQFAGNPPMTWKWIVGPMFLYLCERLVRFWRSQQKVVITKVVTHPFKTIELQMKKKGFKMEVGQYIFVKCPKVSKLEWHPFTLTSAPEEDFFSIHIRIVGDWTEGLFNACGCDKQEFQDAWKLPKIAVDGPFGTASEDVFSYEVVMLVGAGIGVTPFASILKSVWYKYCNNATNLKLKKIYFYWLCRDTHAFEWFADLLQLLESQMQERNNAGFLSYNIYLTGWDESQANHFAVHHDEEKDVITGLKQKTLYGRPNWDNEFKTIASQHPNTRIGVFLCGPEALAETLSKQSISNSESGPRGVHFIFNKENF
For assay [18], the target named is NADPH oxidase 4 (Homo sapiens) (UniProt Q9NPH5). Nature of the assay: compounds shifting NOX4 Amplex Red fluorescence – cell-based, HEK293-NOX4, tetracycline-induced, NOX inhibitor project, primary screen (AID 1160). The following applies: HEK293-NOX4, Amplex Red H2O2 fluorescence, 45 min; higher = more signal, called active from +8 up or from −8 down.
NADPH oxidase 4 (Homo sapiens), sequence (Q9NPH5 whole entry, looked up): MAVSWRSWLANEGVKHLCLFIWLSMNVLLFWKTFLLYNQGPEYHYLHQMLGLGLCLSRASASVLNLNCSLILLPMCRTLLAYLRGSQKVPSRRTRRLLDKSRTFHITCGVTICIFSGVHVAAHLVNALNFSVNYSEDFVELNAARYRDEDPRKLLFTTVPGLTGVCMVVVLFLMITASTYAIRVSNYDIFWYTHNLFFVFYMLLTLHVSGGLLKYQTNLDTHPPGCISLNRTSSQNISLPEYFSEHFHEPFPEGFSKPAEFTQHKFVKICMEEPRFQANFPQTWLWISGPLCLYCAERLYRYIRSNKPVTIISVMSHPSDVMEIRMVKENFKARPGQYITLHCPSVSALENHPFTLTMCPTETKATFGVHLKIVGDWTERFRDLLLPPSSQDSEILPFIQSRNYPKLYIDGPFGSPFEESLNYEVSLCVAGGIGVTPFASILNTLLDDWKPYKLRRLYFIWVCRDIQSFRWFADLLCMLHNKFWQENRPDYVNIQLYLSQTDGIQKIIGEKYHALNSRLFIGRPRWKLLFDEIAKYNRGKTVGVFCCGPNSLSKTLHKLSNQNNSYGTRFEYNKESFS
Assay [19] has as its target NADPH oxidase 5 (Homo sapiens) (UniProt Q96PH1). Nature of the assay: compounds shifting NOX5 Amplex Red fluorescence – cell-based, HEK293-NOX5, NOX inhibitor project, primary screen (AID 1161). Conditions: HEK293-NOX5, ionomycin, 45 min, higher = more signal.
Assay [20] can be described thus: compound effects on lung adenocarcinoma cell viability – A549, calcein-AM fluorescence, 48 h, basal, profiling panel (AID 1162). Also: test concentration not given here. The following applies: higher = more signal.

Streptavidin (Streptomyces avidinii), sequence (P22629 whole entry, looked up): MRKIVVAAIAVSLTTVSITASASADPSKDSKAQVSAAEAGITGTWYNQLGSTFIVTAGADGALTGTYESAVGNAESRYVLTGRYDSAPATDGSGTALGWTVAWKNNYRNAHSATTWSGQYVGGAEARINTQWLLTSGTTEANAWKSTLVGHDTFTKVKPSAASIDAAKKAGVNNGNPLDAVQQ
NADPH oxidase 5 (Homo sapiens), sequence (Q96PH1 whole entry, looked up): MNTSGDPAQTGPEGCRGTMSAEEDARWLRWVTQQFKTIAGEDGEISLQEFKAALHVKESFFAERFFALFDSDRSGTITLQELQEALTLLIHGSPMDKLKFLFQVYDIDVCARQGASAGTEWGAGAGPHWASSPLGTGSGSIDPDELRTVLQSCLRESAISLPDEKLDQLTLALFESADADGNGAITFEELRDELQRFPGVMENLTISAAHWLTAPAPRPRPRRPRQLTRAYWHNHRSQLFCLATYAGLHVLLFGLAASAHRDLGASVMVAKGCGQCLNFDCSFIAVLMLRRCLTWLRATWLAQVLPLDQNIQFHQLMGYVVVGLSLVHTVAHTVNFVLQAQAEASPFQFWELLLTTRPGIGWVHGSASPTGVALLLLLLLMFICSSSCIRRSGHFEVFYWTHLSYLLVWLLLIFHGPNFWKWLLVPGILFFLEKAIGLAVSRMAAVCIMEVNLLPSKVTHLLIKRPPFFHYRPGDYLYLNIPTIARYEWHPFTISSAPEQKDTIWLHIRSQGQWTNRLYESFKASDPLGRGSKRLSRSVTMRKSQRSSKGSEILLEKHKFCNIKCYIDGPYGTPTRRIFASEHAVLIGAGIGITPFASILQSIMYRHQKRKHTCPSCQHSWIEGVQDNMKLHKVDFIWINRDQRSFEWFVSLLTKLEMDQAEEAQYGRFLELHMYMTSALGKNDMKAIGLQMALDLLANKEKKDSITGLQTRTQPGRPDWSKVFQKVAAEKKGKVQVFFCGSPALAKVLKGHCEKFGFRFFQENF

Turning to `C=CCN1C(=O)[C@@]2(O[C@@H](CCn3cc(CCO)nn3)[C@H]([Si](C)(C)c3ccc(OC)cc3)[C@H]2C)c2cc(N3C(=O)c4cccc5cccc3c45)ccc21`, the composite z-score is 0.662 in [1]; 0.854 in assay [5]; 0.0377 in [6]; 0.311 with Torsin-1A (Homo sapiens) [7]; 0.615 with Torsin-1A (Homo sapiens) [8]; 0.802 in [9]. In addition, in assay [11], the composite z-score was found to be 0.0318. The z-score in assay [2] was -7.17 (inactive); in assay [3], 37.8 (active); in assay [4], -3.77 (inactive); in assay [10] it was 2.05 (inactive); in assay [12], 16.4 (active); in [13], 3.97 (inactive). Further, the z-score in assay [14] was -0.551 (inactive); in assay [15] it was 1.5 (inactive); in [16], 0.905; in assay [17], 0.576 (inactive); in [18], 1.11 (inactive); in [19] it was -0.148. Also, the z-score in assay [20] is -4.11.

As for `C=C(/C(=C/C[C@H](OC(=O)c1ccncc1)c1cccc(OCCO)c1)c1cc(C(=O)OC)ccc1OC)C(C)C`, the composite z-score in assay [1] is -0.158; in assay [5] it was 0.0287; in [6], -0.05; with Torsin-1A (Homo sapiens) [7] it was 0.607; with Torsin-1A (Homo sapiens) [8], 0.568; in assay [9], 0.948. The molecule further showed a composite z-score in [11] of -0.0984. Moreover, the z-score in assay [2] is -2.09 (inactive); in [3], 8.57 (active); in assay [4] it was -0.669 (inactive); in assay [10], 1.17 (inactive); in [12], 10.2 (active); in [13] it was -0.289 (inactive). Also, the z-score in [14] is 1.66 (inactive); in [15], -1.19 (inactive); in assay [16], 0.402; in assay [17], 1.62 (inactive); in [18], 0.0371 (inactive); in [19] it was -1.71. For the same molecule, the z-score in assay [20] is 0.396.

With `CO[C@H]1O[C@H](CO)[C@@H](OC(=O)CCc2ccccc2)[C@@H]2OC(=O)[C@H](Cc3ccccc3)C/C=C/C[C@@H](Cc3ccccc3)C(=O)O[C@@H]12`, the composite z-score was -0.221 in assay [1]; -0.804 in [5]; -0.179 in [6]; 0.0387 in the assay with Torsin-1A (Homo sapiens) [7]; 0.0489 with Torsin-1A (Homo sapiens) [8]; -0.214 in assay [9]. The composite z-score in assay [11] is -0.243. For the same molecule, the z-score was -3.09 (inactive) in [2]; -0.552 (inactive) in [3]; -1.18 (inactive) in assay [4]; 2.35 (inactive) in [10]; 6.07 (inactive) in assay [12]; 0.389 (inactive) in assay [13]. The z-score in assay [14] is -1.06 (inactive); in [15], -1.83 (inactive); in assay [16], 0.939; in [17], 1.59 (inactive); in assay [18], 1.26 (inactive); in assay [19], 0.751. Moreover, the z-score in assay [20] is 1.38.

For the molecule `COCCCNC(=O)[C@@]1(C)c2ccccc2C(=O)N(Cc2cc(F)cc(C(F)(F)F)c2)[C@H]1c1ccc(CO)cc1`, the composite z-score in [1] is -0.0509; in [5], -0.624; in [6], -0.38; with Torsin-1A (Homo sapiens) [7], 0.891; in the assay with Torsin-1A (Homo sapiens) [8], -0.439; in [9], -1.16. This molecule also yielded a composite z-score in [11] of -0.279. Further, the z-score is -0.914 (inactive) in assay [2]; -0.0512 (inactive) in [3]; -0.883 (inactive) in assay [4]; 1.7 (inactive) in assay [10]; 1.13 (inactive) in assay [12]; 0.459 (inactive) in [13]. Further, the z-score in [14] was 0.0539 (inactive); in assay [15], 0.0567 (inactive); in assay [16], 0.0396; in assay [17], 0.184 (inactive); in assay [18] it was -1.4 (inactive); in assay [19], 0.42. Moreover, the z-score in assay [20] was -0.0292.

As for `COC(=O)C(CC#Cc1ccc2c(c1)[C@]1(C(=O)N2)[C@H](C(N)=O)[C@H]2C(=O)O[C@H](c3ccccc3)[C@H](c3ccccc3)N2[C@@H]1c1ccc(O)cc1)C(=O)OC`, the composite z-score in assay [1] was -0.156; in [5], -1.09; in assay [6], -0.504; in the assay with Torsin-1A (Homo sapiens) [7], -0.372; with Torsin-1A (Homo sapiens) [8], 0.488; in assay [9] it was -0.295. The same molecule showed a composite z-score in [11] of -0.696. Besides, the z-score was -0.229 (inactive) in assay [2]; 0.182 (inactive) in assay [3]; -0.909 (inactive) in assay [4]; 1.66 (inactive) in assay [10]; 14.5 (active) in assay [12]; 1.23 (inactive) in [13]. For the same molecule, the z-score in assay [14] is 0.974 (inactive); in assay [15], 0.37 (inactive); in assay [16], 0.331; in [17] it was 1.32 (inactive); in [18], 0.297 (inactive); in [19] it was 1.1. Moreover, in [20], the z-score is 0.685.
